Experimental data from PubChem BioAssay AID1159580 (chemical genetic matrix, 2015).
The whole screen tested about 5,500 compounds, of which about 2,000 (36%) were called active. About 18% were inconclusive and are not listed. Cut-off read from the data, not from the text of the source: active = normalized growth mostly below about 0.91 (no sharp cut-off); inconclusive = no clear call, values can overlap the other calls; inactive = mostly above about 0.92. Some of the results follow.

Experiment: chemical genetic growth profiling, strain panel (AID 1159580);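 note: tested at 20 µM; growth read once vehicle control cultures reached saturation at 30 °C; 1 = growth at the plate median or of vehicle wells; lower values mean less growth of the strain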
Conditions: growth OD

Measured: normalized growth

CC(=O)CCCCn1c(=O)c2c(ncn2C)n(C)c1=O
inactive: S. cerevisiae deletion strains, locus YJR066W, strain TOR1, stronger effect = lower value 0.958 | S. cerevisiae deletion strains, locus YJR075W, strain HOC1, stronger effect = lower value 1.01 | S. cerevisiae deletion strains, locus YKL009W, strain mrt4, stronger effect = lower value 0.994 | S. cerevisiae deletion strains, locus YKL068W, stronger effect = lower value 0.997 | S. cerevisiae deletion strains, locus YKL085W, strain MDH1 (second series), stronger effect = lower value 1 | S. cerevisiae deletion strains, locus YKL085W, strain MDH1, stronger effect = lower value 1 | S. cerevisiae deletion strains, locus YKL160W, strain elf1, stronger effect = lower value 1.02 | S. cerevisiae deletion strains, locus YKL190W, strain CNB1, stronger effect = lower value 1.02 | S. cerevisiae deletion strains, locus YKR001C, strain vps1, stronger effect = lower value 1.02 | S. cerevisiae deletion strains, locus YKR026C, strain gcn3, stronger effect = lower value 1.01 | S. cerevisiae deletion strains, locus YKR091W, strain srl3, stronger effect = lower value 1.01 | S. cerevisiae deletion strains, locus YLL001W, strain dnm1, stronger effect = lower value 1.01 | S. cerevisiae deletion strains, locus YLL026W, stronger effect = lower value 1.01 | S. cerevisiae deletion strains, locus YLL041C, strain sdh2, stronger effect = lower value 1.01 | S. cerevisiae deletion strains, locus YLR027C, strain aat2, stronger effect = lower value 1 | S. cerevisiae deletion strains, locus YLR039C, strain RIC1, stronger effect = lower value 1.03 | S. cerevisiae deletion strains, locus YLR058C, strain SHM2, stronger effect = lower value 1.02 | S. cerevisiae deletion strains, locus YLR102C, strain apc9, stronger effect = lower value 0.997 | S. cerevisiae deletion strains, locus YLR113W, strain HOG1, stronger effect = lower value 1 | S. cerevisiae deletion strains, locus YLR221C, strain rsa3, stronger effect = lower value 1.02 | S. cerevisiae deletion strains, locus YLR258W, strain gsy2, stronger effect = lower value 1.01 | S. cerevisiae deletion strains, locus YLR262C, strain YPT6 (second series), stronger effect = lower value 1.01 | S. cerevisiae deletion strains, locus YLR262C, strain YPT6, stronger effect = lower value 1.09 | S. cerevisiae deletion strains, locus YLR268W, strain sec22, stronger effect = lower value 1.01 | S. cerevisiae deletion strains, locus YLR320W, strain mms22, stronger effect = lower value 1.03 | S. cerevisiae deletion strains, locus YLR330W, strain CHS5, stronger effect = lower value 1.01 | S. cerevisiae deletion strains, locus YLR342W, strain FKS1 (second series), stronger effect = lower value 0.979 | S. cerevisiae deletion strains, locus YLR342W, strain FKS1, stronger effect = lower value 1.01 | S. cerevisiae deletion strains, locus YLR357W, strain rsc2, stronger effect = lower value 1.07 | S. cerevisiae deletion strains, locus YLR370C, strain arc18, stronger effect = lower value 1.02 | S. cerevisiae deletion strains, locus YLR371W, strain rom2, stronger effect = lower value 0.993 | S. cerevisiae deletion strains, locus YLR384C, strain iki3, stronger effect = lower value 1.02 | S. cerevisiae deletion strains, locus YLR418C, strain cdc73, stronger effect = lower value 0.982 | S. cerevisiae deletion strains, locus YML016C, strain PPZ1, stronger effect = lower value 1.02 | S. cerevisiae deletion strains, locus YML032C, strain rad52, stronger effect = lower value 0.997 | S. cerevisiae deletion strains, locus YML120C, strain ndi1, stronger effect = lower value 1.02 | S. cerevisiae deletion strains, locus YML124C, strain tub3, stronger effect = lower value 0.996 | S. cerevisiae deletion strains, locus YMR058W, strain fet3, stronger effect = lower value 1.02 | S. cerevisiae deletion strains, locus YMR078C, strain ctf18, stronger effect = lower value 0.996 | S. cerevisiae deletion strains, locus YMR125W, strain sto1, stronger effect = lower value 1.02 | S. cerevisiae deletion strains, locus YMR129W, stronger effect = lower value 1.01 | S. cerevisiae deletion strains, locus YMR205C, strain PFK2, stronger effect = lower value 1.04 | S. cerevisiae deletion strains, locus YMR223W, strain ubp8, stronger effect = lower value 0.975 | S. cerevisiae deletion strains, locus YMR231W, strain pep5, stronger effect = lower value 1.02 | S. cerevisiae deletion strains, locus YMR307W, strain GAS1, stronger effect = lower value 0.995 | S. cerevisiae deletion strains, locus YNL067W, strain RPL9B, stronger effect = lower value 1.04 | S. cerevisiae deletion strains, locus YNL071W, strain lat1, stronger effect = lower value 1.01 | S. cerevisiae deletion strains, locus YNL128W, strain TEP1, stronger effect = lower value 0.998 | S. cerevisiae deletion strains, locus YNL175C, strain NOP13, stronger effect = lower value 1.02 | S. cerevisiae deletion strains, locus YNL183C, strain NPR1, stronger effect = lower value 0.924 | S. cerevisiae deletion strains, locus YNL197C, strain WHI3, stronger effect = lower value 1.01 | S. cerevisiae deletion strains, locus YNL209W, strain ssb2, stronger effect = lower value 1.01 | S. cerevisiae deletion strains, locus YNL224C, strain SQS1, stronger effect = lower value 1 | S. cerevisiae deletion strains, locus YNL233W, strain BNI4, stronger effect = lower value 1.02 | S. cerevisiae deletion strains, locus YNL248C, strain rpa49, stronger effect = lower value 1.01 | S. cerevisiae deletion strains, locus YNL250W, strain rad50, stronger effect = lower value 1.02 | S. cerevisiae deletion strains, locus YNL271C, strain bni1, stronger effect = lower value 1 | S. cerevisiae deletion strains, locus YNL298W, strain CLA4, stronger effect = lower value 1 | S. cerevisiae deletion strains, locus YNL307C, strain MCK1, stronger effect = lower value 0.99 | S. cerevisiae deletion strains, locus YNL322C, strain KRE1 (second series), stronger effect = lower value 1.02 | S. cerevisiae deletion strains, locus YNL322C, strain KRE1, stronger effect = lower value 1.01 | S. cerevisiae deletion strains, locus YNR049C, strain mso1, stronger effect = lower value 1.01 | S. cerevisiae deletion strains, locus YNR052C, strain pop2, stronger effect = lower value 1.01 | S. cerevisiae deletion strains, locus YOL006C, strain TOP1, stronger effect = lower value 1.08 | S. cerevisiae deletion strains, locus YOL012C, strain htz1 1.51 | S. cerevisiae deletion strains, locus YOL147C, strain pex11, stronger effect = lower value 1 | S. cerevisiae deletion strains, locus YOR001W, strain rrp6, stronger effect = lower value 1.04 | S. cerevisiae deletion strains, locus YOR061W, strain CKA2, stronger effect = lower value 1.02 | S. cerevisiae deletion strains, locus YOR069W, strain VPS5, stronger effect = lower value 1.01 | S. cerevisiae deletion strains, locus YOR070C, strain gyp1, stronger effect = lower value 1.01 | S. cerevisiae deletion strains, locus YOR080W, strain dia2, stronger effect = lower value 1.02 | S. cerevisiae deletion strains, locus YOR083W, strain WHI5 (second series), stronger effect = lower value 1.05 | S. cerevisiae deletion strains, locus YOR083W, strain WHI5, stronger effect = lower value 1 | S. cerevisiae deletion strains, locus YOR106W, strain vam3, stronger effect = lower value 1.02 | S. cerevisiae deletion strains, locus YOR136W, strain idh2, stronger effect = lower value 0.996 | S. cerevisiae deletion strains, locus YOR144C, strain elg1, stronger effect = lower value 0.99 | S. cerevisiae deletion strains, locus YOR184W, strain ser1, stronger effect = lower value 0.999 | S. cerevisiae deletion strains, locus YOR231W, strain MKK1, stronger effect = lower value 0.977 | S. cerevisiae deletion strains, locus YOR265W, strain rbl2, stronger effect = lower value 1.01 | S. cerevisiae deletion strains, locus YOR270C, strain vph1, stronger effect = lower value 1.04 | S. cerevisiae deletion strains, locus YOR290C, strain snf2, stronger effect = lower value 1 | S. cerevisiae deletion strains, locus YOR316C, strain cot1, stronger effect = lower value 0.999 | S. cerevisiae deletion strains, locus YPL051W, strain arl3, stronger effect = lower value 1.01 | S. cerevisiae deletion strains, locus YPL055C, strain LGE1, stronger effect = lower value 1.04 | S. cerevisiae deletion strains, locus YPL078C, strain atp4, stronger effect = lower value 1.01 | S. cerevisiae deletion strains, locus YPL106C, strain sse1, stronger effect = lower value 1.03 | S. cerevisiae deletion strains, locus YPL240C, strain hsp82, stronger effect = lower value 1.01 | S. cerevisiae deletion strains, locus YPL241C, strain CIN2, stronger effect = lower value 1.01 | S. cerevisiae deletion strains, locus YPL256C, strain CLN2, stronger effect = lower value 0.958 | S. cerevisiae deletion strains, locus YPR119W, strain clb2, stronger effect = lower value 0.993 | S. cerevisiae deletion strains, locus YPR141C, strain kar3, stronger effect = lower value 0.991 | S. cerevisiae deletion strains, locus YPR163C, strain tif3, stronger effect = lower value 1 | S. cerevisiae deletion strains, locus YPR167C, strain met16, stronger effect = lower value 0.997 | S. cerevisiae deletion strains, strain wtn01, stronger effect = lower value 1 | S. cerevisiae strains, strain wild type, stronger effect = lower value 1.02
